Source: PubChem BioAssay
Only some compounds are listed: those with a hit (about 19% of all), similar ones and a draw of the others.
TDP1 cell noCPT = qHTS for Inhibitors of human tyrosyl-DNA phosphodiesterase 1 (TDP1): qHTS in cells in absence of CPT; DT40 Tdp1-/- hTDP1 cells, no CPT, ATP luminescence, 48 h; Potency, µM (titrated, usually from 46.2 µM), for the others: at the top dose activity change, negative = growth inhibition, hits mostly inhibitors; 420,000 compounds, 15% hits; also: potency is read from the fitted curve at half-maximal effect; nearly all actives have a fitted effect of over 55% in size
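Cells were dispensed at 400 per well, compounds added by pin tool, plates incubated ≥48 hr at 37 °C, then CellTiter-Glo added for 30 min at room temperature before luminescence reading. Line: DT40 Tdp1-/- complemented with hTDP1; camptothecin omitted.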
HT1080 IDH1KD tx = kills HT-1080 cells with IDH1 knockdown. HT-1080 IDH1 knockdown viability, ATP luminescence, 48 h. Potency, µM (top dose mostly 46.1 µM), for inactives: at the top dose activity, negative = toxicity, most hits filed as cytotoxic. 360,000 compounds, 2% hits. AID 686971;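 also: potency is read from the fitted curve at half-maximal effect; 0% = DMSO wells and -100% = cell-free medium wells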
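Knockdown cells (IDH1KD HT-1080) received compounds 2 h after plating at 750 cells/well and were kept 48 h at 37 °C in 5% FBS RPMI. A CellTiter-Glo luminescence read gave % activity for curve fitting.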
DT40 TDP1 CPT = growth inhibition of DT40 Tdp1-/-;hTDP1 cells with camptothecin (screen for TDP1 inhibitors) | chicken DT40 Tdp1-/-;hTDP1 cells + 20 nM CPT, ATP luminescence, 48 h | 420,000 compounds, 12% hits | AID 686979 | Potency, µM (top dose mostly 46.2 µM), without a hit: top-dose activity change, negative = growth inhibition, actives largely listed as inhibitors; also: potency is read from the fitted curve at half-maximal effect; nearly all actives have a fitted effect of over 55% in size
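Chicken DT40 Tdp1-/- cells complemented with human TDP1, 400 cells/well, exposed to compounds plus 20 nM camptothecin for at least 48 h at 37 C; viability read as ATP content by CellTiter-Glo luminescence.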
IL1B secr inh = blocks inflammasome-driven IL-1 beta release; THP-1 LPS/ATP IL-1B secretion, AlphaLISA, 16 h; stronger effect = lower value; activity change, % at 57.5 µM; 360,000 compounds, 4.7% hits; AID 743279; in the data active = activity change below about -50%; inconclusive = mostly about -30% to -49%
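THP-1 cells pretreated 1 hr with compounds (up to 57.5 uM final), then stimulated with LPS (250 ng/mL final) plus ATP (1.25 mM final); secreted IL-1B measured by AlphaLISA after 16 hr, decreased signal indicating inhibition.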
HT1080-NT tox = kills 2HG-producing HT-1080-NT fibrosarcoma cells | HT-1080-NT fibrosarcoma viability, CellTiter-Glo ATP luminescence, 48 h | Potency, µM (top dose mostly 46.1 µM), for inactives: top-dose activity, negative = less viability, hits mostly cytotoxic | 360,000 compounds, 1.6% hits | AID 686970;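 also: NT is the 2HG producing partner of a matched IDH1 knockdown line; potency is read from the fitted curve at half-maximal effect; 0% = DMSO-treated cells and -100% = media-only wells without cells; nearly all actives have a fitted effect of over 55% in size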
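HT-1080-NT; 750 cells/well; 5% FBS RPMI; 48 h compound, 37 degrees C; CellTiter-Glo luminescence; curve fitting and curve-class assignment.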
Active calls of the source: *; ? = inconclusive; / = not tested or not shown. Unless noted, calls follow the shape of the dose curve; as a rule, active = well fitted curve in the direction sought with a large enough effect; inconclusive = small, poorly fitted or top-dose-only effect, or another doubt; inactive = no such curve, though single readings can be large; an effect the other way counts as inactive or inconclusive. Unless noted, % is scaled to controls: 0 for no effect and ±100 for the full control effect.

SMILES | TDP1 cell noCPT | HT1080 IDH1KD tx | DT40 TDP1 CPT | IL1B secr inh | HT1080-NT tox
COCC(C)NC(=O)c1cc(OC)cc(OC)c1 (centres undefined) | -29% | 9% | -13% | -15 | 0%
COc1ccc2nc(NC(=O)c3cc(C)oc3C)sc2c1 | ? | -21% | ? | -10 | -18%
O=C(CSc1nnc(-c2cccc(S(=O)(=O)N3CCOCC3)c2)n1C1CCCCCC1)NCc1ccccc1 | ? | -3% | 22µM* | -22 | 3%
CC1(C)C(=O)Nc2ccccc2N1C(=O)COc1cc(Cl)ccc1Cl | ? | 0% | ? | 13 | 7%
COC(=O)c1c(NC(=O)c2ccccc2)sc(C(N)=O)c1C | ? | ? | -1% | 40 | -22%
Cc1ccc2cc(C#N)c(N3CCCN(C(=O)c4cnccn4)CC3)nc2c1 | ? | -2% | ? | -9 | -1%
Cc1ccc(Cn2cnc3nc4c(cc3c2=O)CC(C)CC4)cc1 (centres undefined) | 15µM* | / | 21µM* | / | /
Cc1cc(C(C)(C)C)oc1C(=O)N1CCN(C(=O)c2oc(C(C)(C)C)cc2C)CC1 | 16µM* | 13% | 18µM* | 46 | 9%
O=C(N/N=C/C=C/c1ccccc1[N+](=O)[O-])c1cc(-c2ccccc2)n[nH]1 | 15µM* | -19% | 16µM* | 0 | -23%
CCOC(=O)c1cn(-c2c(Cl)cccc2Cl)c2cc(Cl)c([N+](=O)[O-])cc2c1=O | 16µM* | ? | ? | -54* | ?
COc1cc2c(cc1OC)C(C)N(C(=O)c1cc3ccccc3o1)CC2 (centres undefined) | ? | 5.6µM* | 8.2µM* | -59* | ?
CC(=O)N1c2ccc(S(=O)(=O)N(C)CC(=O)NC3CCCCC3C)cc2CC1C (centres undefined) | 16% | 0% | -18% | 12 | -2%
O=C(Nc1ccc2oc(-c3cccnc3)nc2c1)c1ccc(Br)cc1 | -19% | / | -20% | / | /
Cc1nc2c(OCCOc3ccccc3)cccn2c1N(C)C(=O)CCC1CCCC1 | ? | -12% | ? | 146 | -20%
CCN(CC)c1ccc(S(=O)(=O)N2CCOCC2)cc1NC(=O)COC(=O)c1cccnc1SC | 16µM* | 4% | ? | 0 | -1%
CC12CC3CC(C)(C1)CC(C(=O)NNC(=O)c1ccncc1)(C3)C2 | 11% | 3% | -13% | -10 | 1%
Cc1cc(C)cc(NC(=O)CN2CCCN(S(=O)(=O)c3ccc(Br)s3)CC2)c1 | ? | ? | ? | ? | -11%
Cc1cccn2c(=O)c3cc(S(=O)(=O)c4ccccc4)c(=N)n(Cc4ccco4)c3nc12 | 15% | 17% | 0% | -18 | 25%
N=c1sccn1CC(=O)NC(c1ccccc1)c1ccccc1 | ? | -23% | ? | -52* | -1%
COc1ccc(CCNC(=O)c2ccc(Br)cc2)cc1 | -21% | 18% | -11% | 10 | 16%
COc1ccc(CNc2ccnc(-c3cccnc3)n2)c(OC)c1 | ? | / | 23µM* | / | /
CC(C)c1onc(C(=O)Nc2cccnc2Cl)c1[N+](=O)[O-] | ? | 2% | 23µM* | 4 | 10%
CCOc1ncccc1C(=O)Nc1cc2c(cc1Br)OCCO2 | 12µM* | ? | 21µM* | 19 | -23%
CC(C)C[C@@H](COc1ccccc1)N1CCN(CCc2ccccc2)CCC1=O | 21µM* | -7% | 11µM* | -3 | -3%
Cc1ccc(C)c(NC(=O)CN2C(=O)CSc3nc(C)cc(C)c32)c1 | -22% | / | -7% | / | /
CCOc1cc(C2NC(=O)NC2=O)ccc1O (centres undefined) | -8% | 12% | 2% | -3 | 21%
O=C(NN1C(=O)/C(=C/c2ccc(O)c(O)c2)SC1=S)c1ccccc1 | 12µM* | ? | ? | 31 | -17%
COc1ccc(C(CNS(=O)(=O)c2ccccc2)N2CCN(C)CC2)cc1 (centres undefined) | 10% | 4% | 5% | 2 | 5%
Cc1ccccc1-c1ccc2c(c1)O[C@H](CN(C)C(=O)C1CC1)[C@@H](C)CN([C@@H](C)CO)S2(=O)=O | -24% | -4% | -25% | -6 | 14%
S=C(Nc1ccccc1)N1CCC(C2CCN(C(=S)Nc3ccccc3)CC2)CC1 | 2% | 4% | -2% | -7 | 9%
